ATXN viability – cell viability loss in ATXN counter-screen | S2 cells (HEK-293 line with an ATXN2-luciferase reporter) viability, CellTiter-Fluor protease fluorescence, 24 h | Potency, µM (titrated, usually from 56.7 µM), usual class: cytotoxic | actives 0.49% (n = 400,000) | AID 651635; further: potency means the concentration at half of the fitted maximal effect; nearly all actives have a fitted effect of over 40% in size
TGFb inhibitor – TGF-b pathway inhibition. Potency, µM (highest dose often 46.1 µM), for inactives: at the top dose activity, negative = inhibition, actives largely listed as inhibitors. actives 1.2% (n = 410,000). HepG2 CAGA-GFP TGF-b/SMAD3 reporter, GFP fluorescence, 18 h; TGF-beta stimulated, 500 pg/mL final; further: potency means the concentration at half of the fitted maximal effect; on the % scale 0 is the no-effect control and ±100 the full control effect; nearly all actives have a fitted effect of over 65% in size
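Using HEPG2 CAGA-GFP reporter cells at 1000 cells/well, we pinned test compounds, stimulated with recombinant TGF-beta (500 pg/mL final) and measured total well GFP after 18 h.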
ATXN2 expr inh – ATXN2 expression inhibition. HEK-293 ATXN2-luciferase reporter, luminescence, 24 h. Potency, µM (highest dose often 57 µM), inactives show at the highest dose activity change, negative = inhibition, hits mostly inhibitors. actives 0.72% (n = 360,000); further: potency means the concentration at half of the fitted maximal effect; on the % scale 0 is the no-effect control and ±100 the full control effect; nearly all actives have a fitted effect of over 55% in size
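ATXN2-luciferase reporter cells (luciferase flanked by upstream and downstream ATXN2 gene portions) were treated 24 h at 37 °C with compounds at up to 57 uM. SteadyGlo luminescence gave expression; GF-AFC fluorescence gave viability.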
IL1B secr inh – blocks inflammasome-driven IL-1 beta release; activity change, % at 57.5 µM; actives 4.7% (n = 360,000); THP-1 LPS/ATP IL-1B secretion, AlphaLISA, 16 h; stronger effect = lower value; AID 743279; in the data active means activity change below about -50%; inconclusive means mostly about -30% to -49%; further: on the % scale 0 is the no-effect control and ±100 the full control effect
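THP-1 cells pretreated 1 hr with compounds (up to 57.5 uM final), then stimulated with LPS (250 ng/mL final) plus ATP (1.25 mM final); secreted IL-1B measured by AlphaLISA after 16 hr, decreased signal indicating inhibition.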
HepG2 tox – kills HepG2 cells in TGF-b inhibitor counter-screen; HepG2 CAGA-GFP viability, ATP luminescence, 18 h; Potency, µM (highest dose often 46.1 µM), without a hit: at the highest dose activity change, negative = cytotoxicity, actives largely listed as cytotoxic; actives 0.76% (n = 410,000); AID 588856; further: potency means the concentration at half of the fitted maximal effect
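HepG2 CAGA-GFP cells (1000/well, DMEM with 1% FBS) received compound, then TGF-beta at 500 pg/mL final, and were incubated 18 hours at 37 degrees C. Viability was read by CellTiter-Glo luminescence. Media-only wells were set as complete cell-killing and DMSO as no toxicity.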
* marks the source's active call; other numbers are inactive results; i = inactive; ? = inconclusive; nt = no result given; ! = repeats disagree; [ ] = dose if it differs, or a comment. A selection: hits, their analogues and other compounds. The true share with any hit is near 5.7%. Unless noted, the call rests on the fitted dose curve; in most records, active means well fitted curve in the direction sought with a large enough effect; inconclusive means small, poorly fitted or top-dose-only effect, or another doubt; inactive means no such curve, though single readings can be large; an effect the other way counts as inactive or inconclusive.

SMILES | ATXN viability | TGFb inhibitor | ATXN2 expr inh | IL1B secr inh | HepG2 tox
O=c1[nH]c2ccccc2nc1/C=C/c1ccc(O)cc1 | i | ? | 26.7% | -76.0* | -30.2%
Cc1c(NC(=O)/C(C#N)=C/c2ccc(-c3ccc(Cl)cc3)o2)c(=O)n(-c2ccccc2)n1C | ? | ? | ? | -62.2* | -38.1%
COc1ccc(-c2nc3cc(F)ccc3cc2CN(C(=O)c2ccc3c(c2)OCO3)C2CC2)cc1 | i | nt | nt | nt | nt
CCOc1ccc(NC(=O)Nc2c[nH]c(=O)[nH]c2=O)cc1 | i | 2.4% | 13.5% | nt | -0.7%
COc1ccc(/C=C/C(=O)c2ccc3c(c2)OCCO3)cc1[N+](=O)[O-] | i | ? | -30.9% | -55.1* | -27.8%
CCn1ccc2c(OCC(=O)Nc3ccccc3C(F)(F)F)cccc2c1=O | ? | -18.5% | ? | nt | -7.7%
CCOc1ccccc1C(=O)Nc1ccc2nc3c(c(Nc4ccc(OC)c(OC)c4)c2c1)CCCC3 | nt | ? | nt | nt | 10µM*
CC(C)(C)n1ncc2c(=O)n(Cc3ccc(Cl)cc3F)cnc21 | nt | ? | nt | nt | -32.2%
Cc1c(C(=O)N(Cc2ccc(Cl)cc2)C2CCS(=O)(=O)C2)oc2ccccc12 (stereo unspecified) | i | ? | -4.0% | -59.2* | 3.7%
O=C(CCl)N1CCN(S(=O)(=O)c2ccc3c(c2)OCCCO3)CC1 | i | ? | -29.0% | -96.4* | -100.9%
COCC(=O)Nc1ccc(C)c(Cl)c1 | i | -1.6% | -8.5% | 49.2 | 2.7%
O=S(=O)(c1ccc2c(c1)CCCC2)N1CCN(c2nc(-c3cccs3)nc3ccccc23)CC1 | nt | 28.3% | nt | nt | -1.9%
Cc1nn2c(=O)cc(COC(=O)c3ccc(NC(=O)COc4ccc(Cl)cc4)cc3)nc2s1 | nt | ? | nt | nt | -15.8%
CCCCN(CC)CCNC(=O)c1c(C)oc2ncnc(N3CCOCC3)c12 | i | 15.8% | -3.2% | nt | 6.8%
C#CCOCCOCCOCCNc1nc(N2CCN(C(=O)CCCCCCCCCCNC(=O)[C@H](CCCCN)n3cc(CCO)nn3)CC2)nc(N2CCN(C(=O)CCCCCCCCCCNC(=O)[C@H](CCCCN)n3cc(C[C@@H](C)CC)nn3)CC2)n1 | ? | ? | -23.8% | -20.5 | -74.8%
O=[N+]([O-])c1ccc(NCCOc2ccccc2Cl)nc1 | i | -21.8% | 4.5% | -65.6* | -22.2%
COc1ccc(-n2c(-c3ccc(Cl)cc3)c[n+]3c2CCCCC3)cc1 | ? | 0.0% | ? | 0.0 | -44.9%
Cc1[nH]c2ccccc2c1/C=C/c1nc2ccccc2c(=O)n1CCO | nt | -3.6% | -10.0% | -84.3* | -23.9%
CN(C)c1ccc(/C=C/c2ccc3cc(F)ccc3n2)cc1 | nt | 0.3% | nt | nt | -21.0%
Cc1cc(C)c(C#N)c(SCC(=O)c2ccccc2)n1 | nt | 10µM* | -10.1% | -11.5 | -9.0%
CCN(CC)C(=S)SSC(=S)N(CC)CC | 70.8µM*! | ? | ? | -109.9* | -56.3%
C#CCOCCOCCOCCNc1nc(N2CCN(C(=O)CCCCCCCCCCNC(=O)[C@H](CCCCN)n3cc(C[C@@H](C)CC)nn3)CC2)nc(N2CCN(C(=O)CCCCCCCCCCNC(=O)[C@H](CCCN=C(N)N)n3cc(C[C@@H](C)CC)nn3)CC2)n1 | nt | 12.6µM* | -20.2% | -52.3* | 15.8µM*
Cc1cc(C)n(CCCC(=O)O)n1 | i | 14.4% | -26.6%[11.3 µM] | -67.2* | -15.1%
Clc1cccc(-c2nc(NCCN3CCOCC3)c3ccccc3n2)c1 | i | -31.1% | -23.9% | -86.0* | -33.3%
COc1ccc(-c2cccc([C@H]3[C@@H]4C=CCC[C@@]4(C)C(=O)N3Cc3ccccc3)c2)cc1 | i | ? | ? | -15.8 | -15.9%
SMILES | ATXN viability | TGFb inhibitor | ATXN2 expr inh | IL1B secr inh | HepG2 tox
Cc1cccc(CNC(=O)c2cnn(-c3nccc(-c4ccccc4C(F)(F)F)n3)c2C)n1 | i | nt | nt | nt | nt
Cc1cccc(CNC(=O)C2CCN(c3nn4cc(-c5ccc(F)cc5)nc4s3)CC2)c1 | nt | 0.0% | nt | nt | -4.6%
O=C(NCCc1ccncc1)c1cnn(-c2ncc3c(n2)-c2ccccc2CCC3)c1C1CC1 | i | nt | nt | nt | nt
COc1cc2c(C(=O)N(C)c3cc(Cl)ccc3OC)cn(CC(C)C)c(=O)c2cc1OC | i | ? | ? | nt | -36.1%
COc1ccccc1-c1noc(-c2ccc(N(C)Cc3ccccc3)c([N+](=O)[O-])c2)n1 | i | -34.3% | 1.8% | nt | -37.8%
COC(=O)c1cccc(NC(=O)c2ccc3c(c2)C(=O)N(C(C)(C)C)C3=O)c1 | i | 1.7% | 2.8% | -53.6* | 1.1%
O=C(/C=C/c1ccccc1Cl)N(Cc1ccccc1)C1CCS(=O)(=O)C1 (stereo unspecified) | i | -6.7% | -23.4% | ? | -27.8%
CC(=O)Oc1ccc(OC(C)=O)c(SCCCCCCl)c1 | nt | ? | ? | -62.9* | 24.2%
Cc1cccnc1-c1cccc2c1OC(CNC(=O)Cc1c(C)noc1C)C2 (stereo unspecified) | i | nt | nt | nt | nt
CCCCCCc1cc2cc(C(=O)OCC)c(=O)oc2cc1O | i | 2.4% | nt | 1.0 | -28.2%
CC1(C)CC2CC(C)(CN2/C=N/c2sc3c(c2C#N)CC(C)(C)NC3(C)C)C1 (stereo unspecified) | i | ? | ? | -88.1* | -78.6%
O=c1c2ccccc2n2c(-c3ccc(Cl)cc3)nnc2n1CCc1ccccc1 | i | -38.2% | 6.5% | nt | -7.5%
COc1ccc(OC)c(CNc2nc3ccccc3n2CCN2CCCCC2)c1 | ? | -13.4% | ? | -16.6 | -25.0%
CCCNC1=C(N(C(C)=O)c2cccc(F)c2)C(=O)c2ccccc2C1=O | nt | ? | 28.2µM* | -84.5* | 7.94µM*
O=C(NC(c1ccccc1)c1ccc2ccccc2n1)C1CCN(Cc2ccc(Oc3ccccc3)cc2)CC1 (stereo unspecified) | ? | ? | -25.8% | ? | -16.4%
CCN(CC)CCN(Cc1cc2cc3c(cc2[nH]c1=O)OCO3)C(=S)NCc1ccco1 | i | -1.0% | 3.5% | -63.4* | -3.7%
NC(=O)SCC(=O)Nc1ccc(Cl)cc1 | i | ? | -11.2% | -88.7* | -74.4%
Cc1c(Cc2ccccc2)c(=O)oc2cc(OCC(=O)NCc3ccccn3)ccc12 | i | -15.0% | -27.7% | -51.6* | -49.5%
CCOC(=O)c1nc(Nc2ccc(N3CCOCC3)cc2)c2ccccc2n1 | i | 2.5% | 4.5% | -84.3* | -19.9%
CCOCCCNC(=O)c1ccc(NC(=O)N2CCCCc3ccccc32)cc1 | i | -21.9% | 11.2% | nt | -0.2%

High-throughput results from PubChem.
